Assay results as given in PubChem BioAssay (NCATS).
Calls of active or inactive are those of the source. A call without a number means that no potency is given here. Unless noted, the call rests on the fitted dose curve; in most records, active means well fitted curve in the direction sought with a large enough effect (not every such curve was filed as active); inconclusive means small, poorly fitted or top-dose-only effect, or effect the other way, or another doubt; inactive means no such curve, though single readings can be large or run the other way.

Target: Pyruvate kinase (Leishmania mexicana) (UniProt Q27686)
Sequence (Q27686 2-499 E452W): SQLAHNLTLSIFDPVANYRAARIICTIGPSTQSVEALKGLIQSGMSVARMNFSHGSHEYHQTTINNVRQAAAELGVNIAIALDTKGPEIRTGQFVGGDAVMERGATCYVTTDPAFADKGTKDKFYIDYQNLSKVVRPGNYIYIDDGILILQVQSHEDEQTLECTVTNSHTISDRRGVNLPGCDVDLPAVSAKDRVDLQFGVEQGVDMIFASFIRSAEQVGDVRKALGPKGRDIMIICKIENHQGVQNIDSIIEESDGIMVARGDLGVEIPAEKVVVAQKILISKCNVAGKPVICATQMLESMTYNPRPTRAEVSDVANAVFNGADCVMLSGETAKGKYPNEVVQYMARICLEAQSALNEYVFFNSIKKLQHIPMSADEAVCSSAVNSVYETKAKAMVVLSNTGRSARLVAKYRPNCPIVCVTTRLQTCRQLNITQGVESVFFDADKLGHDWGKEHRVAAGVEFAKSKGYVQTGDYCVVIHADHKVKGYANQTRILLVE
Assay: qHTS Validation Assay for Inhibitors of Leishmania Mexicana Pyruvate Kinase (AID 945; active means well fitted inhibition curve with a large enough effect)
Details: purified L. mexicana pyruvate kinase, enzyme activity, E451W mutant enzyme; series mostly up to 57.5 µM
How it was run: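 Compounds are tested as eight-point concentration series. Reactions contain 0.2 nM LmPYK E451W, 0.5 mM PEP, 0.1 mM ADP, 7 mM MgCl2 and 50 mM KCl at pH 7.2, run 1 h at room temperature, then read by PKLight luminescence.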

Compound	Potency
O=c1oc(Cl)c(Cl)c2ccccc12	inactive
CN[C@H](CC(=O)O)C(=O)O	inactive
O=c1[nH]c2ccccc2c2ccccc12	inactive
COc1ccc(C(=O)NCc2cccnc2)cc1C(=O)NCc1cccnc1	inactive
CC(N)=O	inactive
[Li+]	inactive
N[C@@H](Cc1c[nH]c2ccccc12)C(=O)O	inactive
O=C1Nc2ccc(I)cc2/C1=C/c1cc(Br)c(O)c(Br)c1	inactive
O=c1onc2cnc3ccccc3n12	inactive
CCN(CC)CCCCCCCCOC(=O)c1cc(OC)c(OC)c(OC)c1	inactive
Fc1ccc(CN(C2=NCCN2)c2c(Cl)cccc2Cl)cc1	inactive
COc1cc(CNC(=O)CCCCCCC(C)C)ccc1O	inactive
Cn1c(=O)c2[nH]c(C3CCCC3)nc2n(C)c1=O	inactive
CSC(=N)N	inactive
NC(N)=NC(N)=Nc1cccc(Cl)c1	inactive
CC(=O)NCCc1c[nH]c2ccc(O)cc12	inactive
CC(C)NC[C@H](O)COc1ccc(CC(N)=O)cc1	inactive

Target: Pyruvate kinase PKM (Homo sapiens) (UniProt P14618)
Sequence (P14618 whole entry, looked up): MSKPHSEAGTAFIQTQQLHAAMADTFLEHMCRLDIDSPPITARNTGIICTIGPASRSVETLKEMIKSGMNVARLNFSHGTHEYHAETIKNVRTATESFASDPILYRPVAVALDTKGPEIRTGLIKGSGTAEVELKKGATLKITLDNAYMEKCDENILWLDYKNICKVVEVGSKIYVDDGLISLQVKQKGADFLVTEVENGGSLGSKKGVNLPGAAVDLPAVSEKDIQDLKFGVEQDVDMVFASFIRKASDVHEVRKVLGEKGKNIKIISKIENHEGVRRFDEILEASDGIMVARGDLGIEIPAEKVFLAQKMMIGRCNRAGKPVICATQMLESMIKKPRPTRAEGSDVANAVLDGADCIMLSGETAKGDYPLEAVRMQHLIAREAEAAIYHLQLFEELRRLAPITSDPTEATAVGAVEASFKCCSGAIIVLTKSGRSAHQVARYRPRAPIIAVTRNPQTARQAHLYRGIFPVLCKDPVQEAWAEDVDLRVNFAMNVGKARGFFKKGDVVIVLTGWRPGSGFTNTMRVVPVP
Assay: qHTS Assay for Activators of Human Muscle Pyruvate Kinase (AID 954)
Details: purified human muscle pyruvate kinase, luciferase-coupled luminescence, 1 h; series mostly up to 57.5 µM
How it was run: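 ATP production by PKM2 detected via luciferase luminescence after 1 h room-temperature reaction (0.1 nM enzyme, PEP at Km 0.5 mM, ADP 0.1 mM, pH 7.2 imidazole buffer). Inhibition scaled to no-enzyme control; activation referenced to 0.3 nM enzyme wells.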

Compound	outcome
O=C(O)C1=CCCNC1	inactive
CN1CCN(c2nc3cc(C(F)(F)F)ccc3n3cccc23)CC1	inactive
COc1cc(N)c(Cl)cc1C(=O)OCCN1CCCCC1	inactive
O=c1onc2n1-c1cc(Br)ccc1OC2	inactive
N#C/C(=C\c1ccc(O)c(O)c1)C(=O)NCCc1ccccc1	inactive
NC1(C(=O)O)CCCCC1	inactive
COc1ccc2c(c1)c(CC(=O)O)c(C)n2Cc1ccc(Cl)cc1	inactive
NCCNS(=O)(=O)c1cccc2c(Cl)cccc12	inactive
COc1ccc(CCN(C)CCc2ccc(OC)c(OC)c2)cc1OC	inactive
Nc1ccc2c3c(cccc13)C(=O)NC2=O	inactive
O=C(O)C1=CCNCC1	inactive
NC(N)=[N+]1CCc2ccccc2C1	inactive
COc1cc2c(CCNC(C)=O)c[nH]c2cc1O	inactive
OC1(c2ccc(Cl)cc2)CCN(Cc2c[nH]c3ccccc23)CC1	inactive
CC(C)(C)c1cc(/C=C(\C#N)C(N)=S)cc(C(C)(C)C)c1O	inactive
COc1ccc2c(c1)c(CC(=O)O)c(C)n2C(=O)c1ccccc1	inactive
CCCC(=O)NCCc1c2n(c3ccc(OC)cc13)CCCc1ccccc1-2	inactive
Cn1c(=O)[nH]c2ncn(C)c2c1=O	inactive
CCCCCCCC/C=C\CCCCCCCC(=O)NCCc1ccc(O)c(O)c1	inactive
CCCCOC(=O)NS(=O)(=O)c1sc(CC(C)C)cc1-c1ccc(Cn2c(CC)nc3c(C)cc(C)nc32)cc1	inactive

Compound	outcome
CCCCCCCCCCC/C=C\C(C)(C)/C=C\CCCC(=O)O	inactive
O=C(O)C1=CCCN(CCON=C(c2ccccc2)c2ccccc2)C1	inactive
O=c1oc(Cl)c(Cl)c2ccccc12	inactive
CN[C@H](CC(=O)O)C(=O)O	inactive
O=c1[nH]c2ccccc2c2ccccc12	inactive
COc1ccc(C(=O)NCc2cccnc2)cc1C(=O)NCc1cccnc1	inactive
CC(N)=O	inactive
[Li+]	inactive
N[C@@H](Cc1c[nH]c2ccccc12)C(=O)O	inactive
O=C1Nc2ccc(I)cc2/C1=C/c1cc(Br)c(O)c(Br)c1	inactive
O=c1onc2cnc3ccccc3n12	inactive
CCN(CC)CCCCCCCCOC(=O)c1cc(OC)c(OC)c(OC)c1	inactive
Fc1ccc(CN(C2=NCCN2)c2c(Cl)cccc2Cl)cc1	inactive
COc1cc(CNC(=O)CCCCCCC(C)C)ccc1O	inactive
Cn1c(=O)c2[nH]c(C3CCCC3)nc2n(C)c1=O	inactive
CSC(=N)N	inactive
NC(N)=NC(N)=Nc1cccc(Cl)c1	inactive
CC(=O)NCCc1c[nH]c2ccc(O)cc12	inactive
CC(C)NC[C@H](O)COc1ccc(CC(N)=O)cc1	inactive
